Screens: PubChem, several laboratories
tim23-1 inh = growth inhibitors of tim23-1 mutant yeast; 330,000 compounds, 1.3% hits; S. cerevisiae tim23-1 growth, BacTiter-Glo luminescence, 24 h; inhibition, % at 20 µM;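 active = growth inhibition of the mutant yeast at or above 50%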;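 note: temperature-sensitive mutant grown at 25 °C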
tim10-1 inh = inhibits growth of tim10-1 mutant yeast | 330,000 compounds, 2.2% hits | inhibition, % at 20 µM | S. cerevisiae tim10-1 ts strain growth, BacTiter-Glo, 24 h;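 active = inhibition of at least 40%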;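 note: mutant grown at 25 °C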
TIM10 inh = growth inhibitors of TIM10 yeast strain; AID 463195; inhibition, % at 10 µM; 330,000 compounds, 1.4% hits; S. cerevisiae TIM10 strain growth, BacTiter-Glo luminescence, 24 h;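 active = inhibition of 40% or more at the single tested concentration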;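 note: wild-type TIM10 isogenic control strain grown at permissive 25 °C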
Mot1-301 SUMO = inhibitors of SUMOylation pathway: yeast Mot1-301 growth rescue. AID 2716. S. cerevisiae Mot1-301 growth rescue, ATP luminescence, 38.5C; percent above DMSO median, 100 means doubled. 320,000 compounds, 1% hits. growth rescue, % at 18.8 µM;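 active = every valid replicate shows activation above 250% relative to neutral control wells; inactive = the rest, any valid replicate at or below 250%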
PfHsp90 yeast 2 = growth inhibition of yeast expressing Plasmodium Hsp90; S. cerevisiae expressing PfHsp90, BacTiter-Glo ATP, 48 h; yeast lacking PDR1 and PDR3 efflux regulators; inhibition, % at 9.4 µM; 310,000 compounds, 0.32% hits; AID 504621;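 active = every replicate shows inhibition above about 80%, whatever the replicate mean, limit read from the data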
tim10-1 confirm = tim10-1 yeast growth inhibition, confirmed | S. cerevisiae tim10-1 ts strain growth, BacTiter-Glo, 24 h | inhibition, % at 20 µM | 7,400 compounds, 56% hits | shares compounds with tim10-1 inh;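 active = inhibition of yeast growth at or above a set limit in either of two repeat tests at 20 µM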;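 note: tim10-1 mutant grown at permissive 25 °C to find synthetic lethal compounds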
Large screens that a line does not name were inactive (follow-up assays come after a bar, where shown); ! = not active in a repeat. The list is not random: actives were taken first. Their share in the collection is about 4.4%.

O=C1C=C(c2cccc(Cl)c2)C[C@@H](c2ccc(Cl)cc2)C1	none
Cc1cc(NCCC(C)C)n2nc(C)c(-c3ccccc3)c2n1	tim10-1 inh 44.7 | tim10-1 confirm inactive
Cc1ccc(C)c(N2CCN(C(=O)CCC(=O)Nc3nnc(C(F)(F)F)s3)CC2)c1	tim10-1 inh 54.6 | tim10-1 confirm inactive
O=C(NCc1ccco1)c1ccc(F)c(S(=O)(=O)N2CCCCC2)c1	none
Oc1c(CN2CCCC(C(F)(F)F)C2)cc(Cl)c2ccccc12 (centres undefined)	tim10-1 inh 42 | tim10-1 confirm inactive
O=C(NCCc1c[nH]c2ccccc12)Nc1ccccc1	none
O=C(/C=C/c1cc(Br)ccc1F)OCC(=O)N1CCCC1	none
CCCC[C@@H]1CNC(=S)N1CCC12CC3CC(CC(C3)C1)C2	tim10-1 inh 41.5 | tim10-1 confirm inactive
COc1cc(SC)ccc1C(=O)NNC(=O)c1cc(C)oc1C	tim10-1 inh 53.4 | tim10-1 confirm inactive
CCS(=O)(=O)N1CCC(C(=O)Nc2cc(C)ccc2O)CC1	none
COC(=O)c1ccc(C)c(NC(=O)CCn2[nH]c(=O)ccc2=O)c1	none (no result: Mot1-301 SUMO)
Cc1cccc(C(=O)Oc2ccc3ccc(O)cc3c2)c1	none
N#C/C(=C/c1ccc(N2CCCCCC2)o1)c1cccc(F)c1	tim10-1 inh 61 | tim10-1 confirm 57
c1ccc(C2=NN(c3ccccc3)CC2)cc1	none
CN(Cc1ccccc1)C(=O)CCS(=O)(=O)c1ccc2c(c1)NC(=O)CS2	none
C=CCNC(=S)N/N=C(\C)c1ccc(OC)cc1	tim10-1 inh 41 | tim10-1 confirm inactive
O=C(NC1CCCCC1)N1CCN(c2nc(-c3ccccc3)cs2)CC1	tim10-1 inh 45.5 | tim10-1 confirm inactive
COc1ccc(N2C(=O)CC(c3ccc([N+](=O)[O-])cc3)C2=O)cc1 (centres undefined)	none
CC(=O)CSc1nnc(-c2ccc(S(=O)(=O)N3CCC(C)CC3)cc2)o1	tim10-1 inh 42 | tim10-1 confirm inactive
COc1ccc(-c2csc(N3CCN(C(=O)c4ccccc4)CC3)n2)cc1	tim10-1 inh 42.3 (no result: PfHsp90 yeast 2) | tim10-1 confirm 33.4
Cc1ccc(C(=O)CCC(=O)Nc2ncccc2C)cc1	none
Clc1ccc(-c2n[nH]c3c2CCC3)c(Cl)c1	tim10-1 inh 40.9 | tim10-1 confirm inactive
Nc1c(N(CCC2=CCCCC2)C(=O)Cc2ccccc2F)c(=O)[nH]c(=O)n1Cc1ccccc1	none (no result: PfHsp90 yeast 2)
CCSc1cc(C)nc2c(-c3ccccc3)c(C)nn12	tim10-1 inh 40.2 | tim10-1 confirm inactive
Cc1cccc(Cc2c(C)nc3c(C(=O)N4CCN(Cc5ccc6c(c5)OCO6)CC4)cnn3c2C)c1	tim10-1 inh 42 (no result: Mot1-301 SUMO) | tim10-1 confirm inactive
COCCn1c(C)nnc1SCC(=O)NNC(=O)c1ccc(Br)cc1	none (no result: Mot1-301 SUMO)
COc1ccc(CC(=O)Nc2nc(-c3ccccc3)c(C(C)=O)s2)cc1OC	tim10-1 inh 48 | tim10-1 confirm inactive
CCCC(=O)Nc1ccc(C(=O)/C=C/c2ccc(SC)cc2)cc1	tim10-1 inh 45 | tim10-1 confirm 34
COc1cc(C(c2c(C)[nH][nH]c2=O)c2c(C)[nH][nH]c2=O)ccc1OC(C)C	tim10-1 inh 40.5 | tim10-1 confirm 41.5
Cc1nn(Cc2c(F)c(F)c(F)c(F)c2F)c(C)c1NC(=O)c1ccc(COc2ccccc2Cl)o1	tim10-1 inh 46.4 (no result: PfHsp90 yeast 2) | tim10-1 confirm 31.6
CCSc1nnc(NC(=O)CN2C(=O)N(C)C3(CCCCC3)C2=O)s1	tim10-1 inh 97 (no result: Mot1-301 SUMO) | tim10-1 confirm inactive
Cc1ccc(C(=O)NCC(=O)Nc2ccc(S(=O)(=O)Nc3cc(C)nc(C)n3)cc2)cc1	none
CCOc1ccc(/C=C/C(=O)N(C)CC(=O)Nc2cccc(F)c2)cc1OCC	none
COc1cccc(NC(=O)CN(C)C(=O)c2cc(S(=O)(=O)N3CCCCCC3)ccc2OC)c1	none
O=S(=O)(c1c(F)cccc1F)C1CCN(S(=O)(=O)c2ccc3c(c2)OCCO3)CC1	none
CCCCOc1cccc(C(=O)NC(=S)Nc2cccnc2)c1	tim10-1 inh 43 | tim10-1 confirm inactive
CCn1c(-c2csc3ccccc23)n[nH]c1=S	none
